PubChem BioAssay (EPA / NIEHS)
Active and inactive are the calls of the source. How the source made its calls: active means hit-call score of the fitted dose curve at least 0.9, where 1 is the maximum; inactive means score below 0.9.

These molecules were tested on Potassium channel subfamily K member 1 (KCNK1), KCNK1 (gene 3775) (assay: LTEA_HepaRG_KCNK1: Life Technologies and Expression Analysis (LTEA) Assay for Potassium channel subfamily K member 1 (KCNK1) using HepaRG (AID 2283511)). Conditions: mRNA level, 48 h; actives raise or lower the signal.
Experimental: LTEA_HepaRG is a cell based, multiplexed-readout assay that uses HepaRG, a human liver cell line, with measurements taken at 48 hours after chemical dosing on a 96-well plate.LTEA_HepaRG_KCNK1 is one of 102 assay component(s) measured in the LTEA HepaRG cell culture assay. It is a marker of Hyperplasia.Data from the assay component LTEA_HepaRG_KCNK1 was analyzed into 1 endpoint. This assay endpoint, LTEA_HepaRG_KCNK1, was analyzed with bidirectional fitting relative to DMSO as the negative control and baseline of activity. Using a type of inducible reporter, measures of mRNA induction for gain or loss-of-signal activity can be used to understand regulation of transcription factor activity. To generalize the intended target to other relatable targets, this assay endpoint is annotated to the ion channel intended target family, where the subfamily is potassium channel.
A total of 1060 chemcials from the ToxCast library were tested in eight-point concentration-response experiments. Cell culture and cytotoxicity assays were conducted at Thermo Fisher Scientific's Custom Services facility (Madison, WI). A single lot of human HepaRG cells (Thermo Fisher Scientific, Frederick, MD) was used for the cell culture experiments. 96-well format collagen type I coated plates of human HepaRG cells were prepared using established methods. Briefly, cryopreserved HepaRG cells were thawed, plated at a density of approximately 100,000 cells/well in HepaRG Thaw, Plate, and General Purpose media (HPRG770, Thermo Fisher Scientific), and incubated for 48 hours. 0.5% DMSO was selected as vehicle control to balance the requisite need of DMSO in HepaRG cultures to maintain differentiation (for example, baseline metabolism, proportions of hepatocytes vs. cholangiocytes), while enabling further hepatic receptor pathway activation (for example, PXR and CAR) in response to chemical exposure. 48 hours after plating, the culture medium was replaced with HepaRG Serum-Free Incudtion Media. Cells were exposed to each test chemical in duplicate and maintained in CO2 incubators for another 48 hours. Chemical plates were thawed to room temperature and 200x concentrations of treatment groups were prepared. 8-point conentration-reponse curves were made with the highest exposure at 100 uM, followed by half-log dilutions, all in 0.5% DMSO. Each test plate contained variouse controls, induction positive controls (1mM phenobarbital), cytotoxicity positive controls ([…] aflatoxin B1), vehicle controls (0.5% DMSO), and total lysis controls (0.5% DMSO). Cell morphology images were taken using an Essen IncuCyte FLR automated microscope, with six 96-well plates imaged in about 24 minutes. Images were captured and exported and JPEG files. Spent culture media was transfered to black-well plates for the LDH assay, and remaining media was sorted at -80 C for later use. Cells were treated with RLT buffer and frozen until shipped for gene expression analysis. Total RNA was isolated from the cell suspension in 75 uL of Buffer RLT (Qiagen, Germantown, MD 20874) by Quintiles/Expression Analysis (Durham, NC) using a custom isolation procedure. Total RNA from each plate well was transferred to a preamplification plate. Fluidigm's 96.96 Dynamic ArrayTM (Fluidigm, Amsterdam, the Netherlands) technology was used for gene expression analyses by quantitative reverse transcription polymerase chain reaction (qRT-PCR, performed by Quintiles/Expression Analysis, Durham, NC)89. Standard TaqManTM Assays (Applied Biosystems/ThermoFisher Scientific, Foster City, CA) were used to assess the expression of 93 genes selected based on their selectivity and sensitivity to important hepatic receptors known to be modulated by environmental chemicals; importance in human hepatocyte functionality; and hepatotoxicity. […]
For `CCOP(=O)(OCC)Oc1nc(Cl)c(Cl)cc1Cl`, the outcome was “inactive”. For `CCCCOCN(C(=O)CCl)c1c(CC)cccc1CC`, the outcome was “inactive”. For `CC1(C)C(C(=O)OC(C#N)c2cccc(Oc3ccccc3)c2)C1(C)C` (stereo not given), the outcome was “inactive”. In the case of `CCCC(=NOCC)C1=C(O)CC(CC(C)SCC)CC1=O` (stereo not given), the outcome is reported as “inactive”. In the case of `Cc1cnc(C2=NC(C)(C(C)C)C(=O)N2)c(C(=O)O)c1` (stereo not given), the outcome is reported as “inactive”. With `CCN(CC)C(=O)C(C)Oc1cccc2ccccc12` (stereo not given) the outcome was “inactive”. For `CN=C=S`, the outcome was “inactive”. `O=c1n(Cl)c(=O)n(Cl)c(=O)n1Cl` was tested, and the outcome was “inactive”. `CC(C)N1C(=O)N(c2ccccc2)CSC1=NC(C)(C)C` was tested, and the outcome was “inactive”. In the case of `COCC(=O)N(c1c(C)cccc1C)C(C)C(=O)OC` (stereo not given), the outcome is reported as “inactive”. For `CC1(C)CON(Cc2ccccc2Cl)C1=O`, the outcome was “inactive”. For `CNC(=O)N(C)c1nnc(C(C)(C)C)s1`, the outcome was “inactive”. In the case of `N#Cc1c(Cl)cccc1Cl`, the outcome is reported as “inactive”. `CCSC(=O)N1CCCCCC1` was tested, and the outcome was “inactive”. With `COc1ccc(-c2ccccc2)cc1NNC(=O)OC(C)C` the outcome was “inactive”. For `CCCCC(C#N)(Cn1cncn1)c1ccc(Cl)cc1` (stereo not given), the outcome was “inactive”. `COCc1cnc(C2=NC(C)(C(C)C)C(=O)N2)c(C(=O)O)c1` (stereo not given) was tested, and the outcome was “inactive”. For `C=CCOC(=O)C(C)(C)OC(=O)c1cc(-n2c(=O)cc(C(F)(F)F)n(C)c2=O)ccc1Cl`, the outcome was “inactive”. In the case of `CCC(C)n1c(=O)[nH]c(C)c(Br)c1=O` (stereo not given), the outcome is reported as “inactive”. `Cc1c(COC(=O)[C@@H]2[C@H](/C=C(\Cl)C(F)(F)F)C2(C)C)cccc1-c1ccccc1` was tested, and the outcome was “inactive”. For `N#Cc1c[nH]cc1-c1cccc2c1OC(F)(F)O2`, the outcome was “inactive”. In the case of `CC(C)=CC1C(C(=O)OCc2coc(Cc3ccccc3)c2)C1(C)C` (stereo not given), the outcome is reported as “inactive”. `Cc1cc(C)nc(Nc2ccccc2)n1` was tested, and the outcome was “inactive”. In the case of `COc1cc(OC)nc(NC(=O)NS(=O)(=O)c2ncccc2OCC(F)(F)F)n1`, the outcome is reported as “inactive”. For `Nc1c(Cl)c(F)nc(OCC(=O)O)c1Cl`, the outcome was “inactive”. With `Clc1nc(Cl)nc(Nc2ccccc2Cl)n1` the outcome was “inactive”. With `Clc1cccc(C(Cl)(Cl)Cl)n1` the outcome was “inactive”. `CCNP(=S)(OC)O/C(C)=C/C(=O)OC(C)C` (stereo not given) was tested, and the outcome was “inactive”. With `CN/C(=N\[N+](=O)[O-])NCc1cnc(Cl)s1` the AC50 was 50 µM (active). `CO/N=C(/C1=NOCCO1)c1ccccc1Oc1ncnc(Oc2ccccc2Cl)c1F` was tested, and the outcome was “inactive”. `N#CN=C1SCCN1Cc1ccc(Cl)nc1` was tested, and the outcome was “inactive”. In the case of `COC(=O)c1c(C(F)F)nc(C(F)(F)F)c(C2=NCCS2)c1CC(C)C`, the outcome is reported as “inactive”. `Cc1ccc(N=CN(C)C=Nc2ccc(C)cc2C)c(C)c1` was tested, and the outcome was “inactive”. In the case of `COCC(C)N(C(=O)CCl)c1c(C)csc1C` (stereo not given), the outcome is reported as “inactive”. For `O=C(Nc1ccccc1-c1ccc(Cl)cc1)c1cccnc1Cl`, the outcome was “inactive”. `CCOC(=O)C(C)OC(=O)c1cc(Oc2ccc(C(F)(F)F)cc2Cl)ccc1[N+](=O)[O-]` (stereo not given) was tested, and the outcome was “inactive”. `CNC(=O)Oc1cccc2ccccc12` was tested, and the outcome was “inactive”. For `CCCCC(O)(Cn1cncn1)c1ccc(Cl)cc1Cl` (stereo not given), the AC50 was 41.3 µM (active). For `Nc1cnn(-c2ccccc2)c(=O)c1Cl`, the outcome was “inactive”. With `CC(C)(C)C(=O)C(Oc1ccc(Cl)cc1)n1cncn1` (stereo not given) the outcome was “inactive”.
